Assay outcomes (PubChem)
Epigenetic derep = epigenetic control regulation, reporter derepression. murine LDR cells, GFP reporter derepression, 30 h. Potency, µM (highest dose often 53.9 µM), inactives show at the top dose GFP activation, usual class: activators. actives 0.2% (n = 280,000); also: % of control where 0% means no effect; nearly all actives have a fitted effect of over 60% in size
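Murine LDR cells carrying a silenced, genomically integrated CMV-driven GFP reporter were exposed to compound for 30 hours at 37 C. After PBS washes, GFP-positive cells (20–120 um objects) were counted by laser-scanning microplate cytometry.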
Nrf2 ARE act = Nrf2 pathway activation; actives 0.31% (n = 410,000); AID 624171; Potency, µM (highest dose often 46.1 µM), for inactives: top-dose activation, usual class: activators; AREc32 ARE-luciferase reporter (MCF7-derived line), luminescence, 24 h; also: % of control where 0% means no effect; nearly all actives have a fitted effect of over 65% in size
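Luciferase luminescence (Steady-Glo, 30 min at room temperature) served as the read-out of ARE activation in AREc32 cells treated with compounds for 24 hr at 37 deg C.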
A549 tox-1 = counter-screen for Nrf2 inhibitors: cytotoxicity in A549 cells. A549 ARE-Fluc cells, CellTiter-Fluor viability, 18-24 h. Potency, µM (doses to about 46 µM), for inactives: at the highest dose activity change, negative = cytotoxicity, hits mostly inhibitors. actives 0.16% (n = 390,000); also: % is scaled to controls: 0 for no effect and ±100 for the full control effect
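A549 ARE-Fluc cells in 5% FBS OPTI-MEM, 5000 cells/well, rested 2 h then exposed to compounds in concentration-response for 18-24 h at 37 °C. Viability by CellTiter-Fluor fluorescence (Ex 405/Em 525) after 30 min; luciferase luminescence (BugLite, 15 min, RT) read afterwards.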
PINK1 modulator = modulators of PINK1 expression; PINK1 immunofluorescence, high-content cytometry, 24 h; Potency, µM (doses to about 76.6 µM), for the others: top-dose activation (PINK1 increase), most hits filed as activators; actives 0.2% (n = 410,000); AID 624263; active = well fitted activation curve with a large enough effect; inconclusive = small, poorly fitted or top-dose-only effect; cell line not stated here; also: % of control where 0% means no effect; nearly all actives have a fitted effect of over 65% in size
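Fluorescence from anti-PINK1 antibody, together with nuclear and cell stains, was scanned on a laser-scanning cytometer. Before staining, stable-line cells were incubated 24 hours with compounds at 5 concentrations; primary antibody 12 h at 10 degrees C.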
Nrf2 inh = blocks Nrf2 signaling. A549 ARE-Fluc reporter, luciferase luminescence, 18-24 h. Potency, µM (highest dose often 46 µM), for the others: at the top dose activity change, negative = inhibition, actives largely listed as inhibitors. actives 2.1% (n = 360,000); also: % is scaled to controls: 0 for no effect and ±100 for the full control effect; nearly all actives have a fitted effect of over 60% in size
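Reporter: ARE-Fluc in A549. Exposure: 18-24 h, 37 °C, 5% CO2, 5% FBS OPTI-MEM. Readouts: fluorescent cytotoxicity (CellTiter-Fluor), then luminescent Nrf2 signal after BugLite.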
FLuc counter 3 = blocks purified firefly luciferase in Nrf2 counterscreen. purified firefly luciferase, luminescence inhibition. Potency, µM (doses to about 57.5 µM), for inactives: at the top dose activity change, negative = inhibition, actives largely listed as inhibitors. actives 4% (n = 1,400). shares compounds with Nrf2 inh; also: % is scaled to controls: 0 for no effect and ±100 for the full control effect; nearly all actives have a fitted effect of over 65% in size
Target sequence (P08659 whole entry, looked up): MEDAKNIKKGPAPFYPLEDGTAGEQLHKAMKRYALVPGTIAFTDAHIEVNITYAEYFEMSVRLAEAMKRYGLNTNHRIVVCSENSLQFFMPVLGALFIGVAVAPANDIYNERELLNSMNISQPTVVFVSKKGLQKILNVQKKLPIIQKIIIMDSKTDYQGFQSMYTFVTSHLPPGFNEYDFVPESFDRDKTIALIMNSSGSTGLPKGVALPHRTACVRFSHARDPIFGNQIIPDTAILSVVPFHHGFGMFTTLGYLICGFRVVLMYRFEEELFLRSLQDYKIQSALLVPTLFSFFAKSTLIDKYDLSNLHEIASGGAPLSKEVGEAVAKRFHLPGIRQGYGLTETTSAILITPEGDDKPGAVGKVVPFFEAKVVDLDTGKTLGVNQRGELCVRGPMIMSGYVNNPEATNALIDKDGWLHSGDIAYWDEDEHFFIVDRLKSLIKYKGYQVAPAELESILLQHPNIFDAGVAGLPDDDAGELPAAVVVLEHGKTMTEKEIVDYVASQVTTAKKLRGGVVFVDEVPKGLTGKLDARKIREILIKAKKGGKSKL
A549 tox-2 = A549 cytotoxicity, Nrf2 inhibitor counterscreen; A549 ARE-Fluc cells, cytotoxicity counterscreen; actives 2% (n = 1,400); shares compounds with Nrf2 inh; Potency, µM (highest dose often 46.1 µM), for the others: at the highest dose activity change, negative = cytotoxicity, actives largely listed as inhibitors;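 also: cells exposed to compounds for 18 to 24 hours; % is scaled to controls: 0 for no effect and ±100 for the full control effect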
Nrf2 ARE inh = Nrf2 inhibition confirmed, A549 ARE-luciferase. shares compounds with Nrf2 inh. A549 ARE-firefly luciferase reporter, luminescence. Potency, µM (titrated, usually from 46.1 µM), for inactives: at the highest dose activity change, negative = inhibition, hits mostly inhibitors. actives 74% (n = 1,400). AID 720524; also: % is scaled to controls: 0 for no effect and ±100 for the full control effect; nearly all actives have a fitted effect of over 65% in size
Active calls of the source: *; ? = inconclusive; . = no result shown; [ ] = dose if it differs, or a comment. Only some compounds are listed: those with a hit (about 2.4% of all), similar ones and a draw of the others. Unless noted, calls follow the shape of the dose curve; as a rule, active = well fitted curve in the direction sought with a large enough effect; inconclusive = small, poorly fitted or top-dose-only effect, or another doubt; inactive = no such curve, though single readings can be large; an effect the other way counts as inactive or inconclusive. Potency is read from the fitted curve at half-maximal effect.

SMILES	Epigenetic derep	Nrf2 ARE act	A549 tox-1	PINK1 modulator	Nrf2 inh	FLuc counter 3	A549 tox-2	Nrf2 ARE inh
O=C(NCCO)c1ccc(Cc2nc3ccccc3[nH]2)cc1	3.2%	.	.	.	.	.	.	.
COC(=O)c1[nH]c2cc(OC)ccc2c1NC(=O)CCN1CCN(c2ccccc2)CC1	2.2%	0.9%	-0.7%	-0.8%	-4.7%	.	.	.
CCN(C(=O)COC(=O)/C=C/c1cccc(Cl)c1)c1c(N)n(Cc2ccccc2)c(=O)[nH]c1=O	.	0.8%	-1.4%	6.5%	5.5%	.	.	.
Cc1ccc(NC(=O)Cc2c[nH]c3ccccc23)cc1S(=O)(=O)N1CCCCCC1	2.8%	0.1%	-0.8%	-0.9%	1.7%	.	.	.
COc1ccc(CN2CCCC(n3cc(C(=O)N4CCCCC4)nn3)C2)c(OC)c1C (configuration not stated)	.	.	.	-0.8%	.	.	.	.
Cc1cc(C)c2nc(C(F)(F)F)c(C#N)c(N)c2c1	1.8%	-0.4%	-20.2%	-0.8%	?	.	.	.
CCCc1cc(=O)oc2c3c(cc(OCC(=O)NCc4ccccn4)c12)OC(C)(C)CC3	.	5.7%	-1.8%	-0.1%	?	.	.	.
CC(=O)OCC1=C[C@@H]2OC(=O)C3=CO[C@@H](O[C@@H]4O[C@H](CO)[C@@H](O)[C@H](O)[C@H]4O)[C@H]1[C@@H]32	.	0.1%	-2.1%	1.1%	24.1%	.	.	.
C[n+]1ccccc1N1CCN(c2ccccc2Cl)CC1	-1.3%	-1.1%	-2.9%	0.3%	3.26µM*	2.8%	-11.7%	6.51µM*
O=C(CNc1cc(S(=O)(=O)N2CCCC2)ccc1OCC(F)(F)F)Nc1cccc(C(F)(F)F)c1	-1.1%	-0.7%[9.22 µM]	-19.2%	-0.3%	7.31µM*	0.5%	-17.5%	13µM*
CC(=O)c1sc2c(c1OC(=O)c1ccc(Cl)cc1Cl)c(=O)n(-c1ccccc1)c(=S)n2-c1ccccc1	3.1%	-0.6%	?	2.3%	3.26µM*	0.9%	?	.
Cc1noc(CN(C)c2ncnc3ccc(-c4ccc5c(c4)OCO5)cc23)n1	.	.	4.0%	.	9.8%	.	.	.
CCOC(=O)C1CCCN(c2nc3c(S(=O)(=O)c4ccc(C)c(C)c4)nnn3c3ccc(Cl)cc23)C1 (configuration not stated)	8.1%	-1.2%	-2.2%	-0.6%	18.0%	.	.	.
CCN(CC)c1ccc(/C=C/c2ccccn2)cc1	.	.	.	.	.	-13.1%	9.2µM*	1.64µM*
Cc1cc(Nc2cccc(C(F)(F)F)c2)ncn1	-3.2%	4.5%	0.8%	9.5%	-11.9%	.	.	.
Cc1cc2c(s1)c1cnn(Cc3c(F)cccc3C(F)(F)F)c(=O)c1n2C	.	.	3.1%	.	15.0%	.	.	.
COc1ccc(O)c(C(=O)N2CCC3(CC2)c2ccccc2[C@@H](NC(=O)c2ccccn2)[C@@H]3OC)c1	.	.	.	0.4%	.	.	.	.
CC[N+](CC)(CC)c1ccc(/C=C/c2ccc3ccccc3n2)cc1	.	.	.	?	.	23.9µM*	9.2µM*	2.06µM*
COc1cc(OC)cc(C(=O)NNC(=O)c2ccccn2)c1	-1.1%	?	?	-1.8%	8.2µM*	-9.9%	-25.4%	7.31µM*
Clc1ccc(N2CCN(c3ncnc4c3nc3n4CCCC3)CC2)cc1	-0.4%	-0.4%	-4.4%	1.7%	4.61µM*	4.0%	-1.6%	1.46µM*
O=C(CN1C(=O)c2ccccc2S1(=O)=O)c1ccc2c(c1)OCCCO2	1.1%	-1.9%	-2.0%	2.6%	0.184µM*	0.8%	-7.8%	8.2µM*
O=C(NNC(=O)c1cccc(S(=O)(=O)N2CCc3ccccc32)c1)c1ccccc1	-0.6%	4.8%	-28.4%	-0.7%	8.2µM*	-19.3%	-2.1%	5.17µM*
O=S(=O)(Nc1ccc(Cc2ccncc2)cc1)c1ccc(Br)s1	9.2%	0.4%	0.4%	-3.0%	?	.	.	.
COc1ccccc1/C=C/C(=O)N1CCc2cc(OC)c(OC)cc2C1C (configuration not stated)	.	-0.4%[9.22 µM]	-11.5%	-1.5%	?	2.5%	-5.7%	7.31µM*
COc1ccc(CN(C)C(=O)CNC(=O)c2sc3ccccc3c2Cl)c(OC)c1OC	.	0.2%	0.6%	-0.8%	?	.	.	.
SMILES	Epigenetic derep	Nrf2 ARE act	A549 tox-1	PINK1 modulator	Nrf2 inh	FLuc counter 3	A549 tox-2	Nrf2 ARE inh
O=C(NCc1ccc2c(c1)OCO2)c1cccc(S(=O)(=O)N2CCCC2)c1	.	-0.1%	0.9%	1.1%	-1.7%	.	.	.
Cc1ccc(S(=O)(=O)N2CCN(c3nc(Nc4ccccc4O)nc4ccccc34)CC2)cc1	.	.	.	-0.3%	.	.	.	.
CN1/C(=C/c2cccc[n+]2C)Sc2ccccc21	.	-0.6%	11.6µM*	17.8µM*	0.82µM*	-1.2%	?	2.06µM*
COc1ccc(CN2CCC3(CCC(CNC(=O)c4ccnn4C)O3)CC2)c(C)c1C (configuration not stated)	.	.	.	-0.4%	.	.	.	.
C=C1C[C@H]2[C@@H]3C=C(C)C4=CC(=O)CC[C@]4(C)[C@H]3CC[C@]2(C)[C@@]1(OC(C)=O)C(C)=O	.	0.5%	-5.1%	5.0%	?	-0.8%	-9.4%	0.164µM*
CCN1CCCC1CNC(=O)c1cc2c(C)nc3ccccc3c2o1 (configuration not stated)	-2.3%	3.7%	-16.2%	0.7%	-20.8%	.	.	.
N#Cc1cccc(NC(=O)CNc2cccc(S(=O)(=O)N3CCCC3)c2)c1	.	3.8%	?	13.8%	7.31µM*	2.3%	-7.0%	?
CC(c1ccon1)N(C)C(=O)c1cnn(-c2ncc3c(n2)-c2ccccc2CC3)c1C1CC1 (configuration not stated)	.	.	.	0.4%	.	.	.	.
CCc1ccc(S(=O)(=O)N(C(=O)Oc2ccccc2)c2ccc3oc(C)c(C(=O)OC)c3c2)cc1	2.4%	-1.2%	-10.3%	8.1%	3.66µM*	2.8%	-7.1%	6.51µM*
CC(=NNc1ccc2ccccc2n1)c1ccccc1O	.	?	1.0%	10.6%	?	0.0379µM*	-5.8%	?
Cc1cccc(C(=O)N2CCc3cc(-c4nc(NC(=O)CN5CCCC5)sc4C)ccc32)c1	.	-0.6%	-3.6%	6.1%	3.5%	.	.	.
CCCCOc1ccccc1NC(=O)c1scc2c1OCCO2	1.2%	6.0%	0.7%	0.2%	5.17µM*	-14.3%	4.5%	6.1%
